Screening results as filed in PubChem.
A selection: hits, their analogues and other compounds. The true share with any hit is near 2.4%.
PTAP TSG101 blk: blocks PTAP/TSG101 interaction to inhibit HIV-1 budding; AID 493005; Fluorescence polarization, FITC-PTAP peptide / Tsg101 binding; Potency, µM (doses to about 115 µM), inactives show at the highest dose activity change, negative = inhibition, usual class: inhibitors; 340,000 tested, under 10 active; active = well fitted inhibition curve with a large enough effect in the main read-out, with a control signal flat, not every such curve was filed as active; inconclusive = small, poorly fitted or top-dose-only effect, or effect the other way, or a change in a side signal; inactive = no such curve, though single readings can be large or run the other way; also: % of control where 0% means no effect
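FP read-out: FITC-PTAP peptide, 50 nM final, binding Tsg101 binding domain, 10 uM final; 20 min, r.t.; 10 mM HEPES pH 7.5, 0.15 M NaCl, 0.01% Tween 20, 3 mM EDTA, 0.1 mM TCEP.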
Rango complex inh: Rango-importin beta binding inhibition | Q14974 | Rango CFP/YFP FRET sensor + importin beta, 45 min | Potency, µM (top dose mostly 92.2 µM), without a hit: top-dose inhibition of complex formation | 340,000 compounds, 0.031% hits;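 also: 0% = DMSO wells and 100% = buffer wells lacking importin beta; nearly all actives have a fitted effect of over 15% in size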
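FRET biosensor Rango (snurportin 1 IBB between N-terminal EYFP and C-terminal Cerulean), 50 nM in PBS/1 mM DTT/0.02% Tween-20/0.1% BSA, preincubated 5 min RT with compound; 0.125 microM importin beta added, 45 min RT, CFP/YFP FRET ratio read.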
TDP1 inh: inhibitors of human tyrosyl-DNA phosphodiesterase TDP1. 350,000 compounds, 0.28% hits. Potency, µM (doses to about 130 µM), for the others: at the top dose activity change, negative = inhibition, usual class: inhibitors. Q9NUW8. recombinant TDP1, AlphaScreen DNA substrate cleavage; active = well fitted curve in the direction sought with a large enough effect; inconclusive = small, poorly fitted or top-dose-only effect, or another doubt; inactive = no such curve, though single readings can be large; an effect the other way counts as inactive or inconclusive; also: % is scaled to controls: 0 for no effect and ±100 for the full control effect; nearly all actives have a fitted effect of over 40% in size
Target sequence (Q9NUW8 whole entry, looked up): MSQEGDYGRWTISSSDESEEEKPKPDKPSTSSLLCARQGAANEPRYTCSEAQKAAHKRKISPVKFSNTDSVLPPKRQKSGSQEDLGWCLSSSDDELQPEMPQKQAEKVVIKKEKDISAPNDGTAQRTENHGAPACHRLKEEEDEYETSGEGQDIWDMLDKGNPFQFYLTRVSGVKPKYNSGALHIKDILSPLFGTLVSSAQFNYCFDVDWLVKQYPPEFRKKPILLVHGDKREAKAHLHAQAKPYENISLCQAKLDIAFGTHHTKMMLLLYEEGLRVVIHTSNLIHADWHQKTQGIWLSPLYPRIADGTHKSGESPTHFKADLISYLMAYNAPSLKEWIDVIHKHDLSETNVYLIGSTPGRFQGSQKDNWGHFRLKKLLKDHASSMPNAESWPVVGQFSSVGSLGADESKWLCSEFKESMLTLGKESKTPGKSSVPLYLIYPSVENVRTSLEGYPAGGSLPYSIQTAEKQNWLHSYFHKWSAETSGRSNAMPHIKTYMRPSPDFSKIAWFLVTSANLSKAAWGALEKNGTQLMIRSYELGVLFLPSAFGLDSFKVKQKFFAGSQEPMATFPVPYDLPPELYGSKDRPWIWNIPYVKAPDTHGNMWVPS
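Compounds were preincubated with Tdp1 (1 nM final) for 15 min at room temperature before substrate (15 nM final) started a 5 min reaction; beads (10 ug/ml final) were then added for 10 min before AlphaScreen detection.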
12-LOX inh: inhibitors of human 12S-lipoxygenase ALOX12; P18054; purified 12hLO, xylenol orange hydroperoxide absorbance; Potency, µM (doses to about 108 µM), for inactives: at the top dose activity change, negative = inhibition, hits mostly inhibitors; 580,000 compounds, 1.1% hits; AID 1671190; active = well fitted curve in the direction sought with a large enough effect; inconclusive = small, poorly fitted or top-dose-only effect, or another doubt; inactive = no such curve, though single readings can be large; an effect the other way counts as inactive or inconclusive; also: % is scaled to controls: 0 for no effect and ±100 for the full control effect
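Purified human 12hLO (150 nM final) in 25 mM Hepes, 0.01% Triton X-100, pH 7.0 was preincubated 15 min at room temperature with compound. Then 40 uM arachidonic acid was added, 30 min. Hydroperoxide was read by Fe-XO absorbance ratio 573/405 nm.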
ClpP mod: qHTS Assay for Activators of ClpP; ATP-dependent Clp protease proteolytic subunit (Bacillus subtilis (strain 168)), P80244; purified B. subtilis ClpP, FRET peptide cleavage, 20 min; Potency, µM (top dose mostly 57.5 µM), inactives show at the highest dose activity change, negative = active; 340,000 compounds, 1.9% hits; active = well fitted falling curve with a large enough effect; inconclusive = small, poorly fitted or top-dose-only effect; inactive = no such curve, though single readings can be large or run the other way; also: the source files actives as falling curves though it sought activators and does not explain the sign; nearly all actives have a fitted effect of over 65% in size
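FRET quenching reversal measured ClpP activation: 10 microg/mL B. subtilis ClpP at pH 8 with the FRET-FV decapeptide, read at 430 nm after 320 nm excitation. The 20-min minus 0-min signal was scaled between DMSO/no-enzyme wells and ADEP (5.8 microM final).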
Rango dissoc inh: inhibitors of RanGTP-induced Rango-importin beta complex dissociation; O95149+P62826; Biochemical FRET Rango-importin beta, RanGTP-induced dissociation; Potency, µM (highest dose often 46.1 µM), without a hit: top-dose activity change, negative = inhibition; 340,000 compounds, 0.071% hits; also: % of control where 0% means no effect; nearly all actives have a fitted effect of over 45% in size
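Compounds preincubate 5 min with complex of recombinant Rango and importin beta in PBS with 1 mM DTT. Ran (0.6 uM) loaded with 2 mM GTP plus 0.2 uM RCC1 starts dissociation; FRET is recorded 45 min later.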
Starred values were filed as active, the others as inactive; ? = inconclusive; nt = no result given; ! = not active in a repeat; [ ] = remark or other dose. Unless noted, calls follow the shape of the full dose curve. Potency is read from the fitted curve at half-maximal effect.

SMILES	PTAP TSG101 blk	Rango complex inh	TDP1 inh	12-LOX inh	ClpP mod	Rango dissoc inh
CCCc1nnc(NC(=O)CN2CCN(C)CC2)s1	-7%	4%	1%	?	0%	2%
COc1ccc(OC)c(/C=N/NC(=O)CNC(=O)c2cccc3ccccc23)c1	nt	1%	0%	72%	18µM*	2%
Cc1cc(C(=O)COc2ccccc2C(N)=O)c(C)n1C	3%	5%	11%	2%	28µM*	9%
Cc1ccc(C)c(NC(=S)N2CCN(c3cccc(C(F)(F)F)c3)CC2)c1	-4%	-3%	4%	-4%	0%	-14%
O=C(CC1C(=O)NCCN1C(=O)Nc1ccc(Cl)cc1)Nc1ccc(F)cc1 (stereo not drawn)	-7%	3%	-5%	40µM*	nt	26%
COc1cc(N=c2ssnc2Cl)c(OC)cc1Cl	3%	5%	10%	2.5µM*!	1%	25%
O=C(O)c1cc(=O)c2ccccc2[nH]1	3%	-1%	8%	13µM*!	-14%	1%
Cc1nc(-c2ccccc2OC2CN(S(=O)(=O)c3c(C)nn(C)c3C)C2)no1	nt	nt	nt	9%	nt	nt
Cc1cc(C)c2nc(NC(=O)c3ccc(S(=O)(=O)N4CCC(C)CC4)cc3)sc2c1	nt	nt	-5%	0%	4%	nt
Oc1ccc(-c2csc(Nc3ncccn3)n2)c(O)c1	-5%	0%	-3%	-11%	nt	0%
CN1CCC(N2CCN(C3CN(Cc4cn(Cc5cccc(C(F)(F)F)c5)nn4)S(=O)(=O)C3)CC2)CC1 (stereo not drawn)	nt	nt	nt	5.6µM*	-5%	nt
COCc1cc(CNC(=O)CC2C(=O)NCCN2Cc2ccccc2)[nH]n1 (stereo not drawn)	nt	nt	nt	59%	nt	nt
FC(F)(F)c1ccccc1-c1cncnc1NCCN1CCOCC1	nt	nt	nt	18µM*	nt	nt
COc1ccc(C(=O)N2CCC(Oc3ccc(-c4noc(C(C)C)n4)cc3)C2)cc1 (stereo not drawn)	nt	nt	nt	-13%	nt	nt
COc1cccc(/C(O)=C2\C(=O)C(=O)N(c3ccccn3)C2c2cccc(Br)c2)c1 (stereo not drawn)	nt	nt	nt	35µM*	nt	nt
Cc1cc(C)n2ncc(-c3noc(C(=O)NCCO)n3)c2n1	nt	nt	nt	-10%	nt	nt
COc1ccc(Nc2nc(C)cc(-c3cc(-c4ccccc4)on3)n2)cc1	-2%	0%	nt	-2%	28µM*	-3%
Cc1cc(C)cc(OCC(=O)Nc2cccc(-c3nnc(-c4ccco4)o3)c2)c1	nt	-2%	0%	8%	32µM*	-1%
Cc1ccc(-c2cc3c(n2-c2ccc(F)cc2)CC(C)(C)CC3=O)cc1	nt	nt	7%	1%	-12%	nt
CC(C)(C)C(=O)NC(C(=O)O)C12CC3CC(CC(C3)C1)C2 (stereo not drawn)	nt	nt	nt	-3%	nt	nt
CC(C)Oc1cccc(Nc2cc3c(cn2)cc(-c2cccc(C(F)(F)F)c2)n3C)c1	nt	nt	nt	-42%	nt	nt
CCCn1nc(S(=O)(=O)N2CCCCC2)c(C(=O)OCC)c1C	nt	nt	nt	6.3µM*	nt	nt
COc1ccc(S(=O)(=O)N2CCCCC2)cc1NC(=S)Nc1cccc(Cl)c1C	-3%	1%	8%	40µM*	0%	9%
c1ccc(N2N=C(c3cccs3)CC2c2ccco2)cc1 (stereo not drawn)	0%	?	nt	5%	16µM*	?
CCNC(=O)N(C1CC1)C1CCOC2(CCN(C(=O)c3nn(C)c4ccccc34)CC2)C1 (stereo not drawn)	nt	nt	nt	-6%	nt	nt
SMILES	PTAP TSG101 blk	Rango complex inh	TDP1 inh	12-LOX inh	ClpP mod	Rango dissoc inh
CC(=O)Nc1cc(NC(C)=O)cc(C(=O)OCC(=O)N(c2ccccc2)C2CCS(=O)(=O)C2)c1 (stereo not drawn)	-3%	-4%	45µM*	182%	-5%	-1%
O=C(Cc1csc(-c2cccs2)n1)Oc1ccc2cc(Br)ccc2c1	nt	nt	nt	-2%	nt	nt
CNC(=O)c1ccc(CN(c2nc3ccccc3o2)C2CC2)cc1	nt	nt	nt	-13%	nt	nt
CC1(C)CC(=O)c2cc(-c3nc(-c4ccc(Cl)cc4)cs3)c(=O)n(-c3ccc(F)cc3)c2C1	nt	nt	2%	-28%	40µM*	nt
COc1ccc(C(=O)OCCN2C(=O)c3ccccc3C2=O)cc1OC	-3%	1%	nt	1%	-1%	-1%
COc1cccc(C(=O)/C(=C/c2ccco2)c2nc3ccccc3o2)c1	nt	nt	nt	40µM*	nt	nt
